# Data: PubChem BioAssay (NCATS)
# “And” between values parts separate entries of the source, which are not always exact repeats. Equal values may be shown once. Inconclusive results are not listed. The source made the active and inactive calls. Calls come from the whole dose curve; as a rule, active = well fitted cell-killing curve with a large enough effect; inconclusive = small, poorly fitted or top-dose-only effect, or effect the other way; inactive = no such curve, though single readings can be large or run the other way.
# Assay: qHTS of pediatric cancer cell lines to identify multiple opportunities for drug repurposing: Confirmatory screen for Saos-2 cells (AID 1347127); note: nearly all actives have a fitted effect of over 60% in size
# Conditions: Saos-2 osteosarcoma cell viability; series mostly up to 45.9 µM
# Outline: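 Cells (500-1,000/well) rested 5 h, then received compounds for 48 h; metabolically active cells were measured by CellTiter-Glo luminescence. Final concentrations spanned up to 46 µM (MIPE, 11-point) or 0.59 nM-46 µM (NPC, 8-point) in primary screens, 11-point in follow-ups.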
# Potency is the fitted concentration of half-maximal effect.
row,SMILES,Potency
1,C[C@H]1O[C@@H](O[C@H]2[C@@H](O)C[C@H](O[C@H]3[C@@H](O)C[C@H](O[C@H]4CC[C@@]5(C)[C@H](CC[C@@H]6[C@@H]5CC[C@]5(C)[C@@H](C7=CC(=O)OC7)CC[C@]65O)C4)O[C@@H]3C)O[C@@H]2C)C[C@H](O)[C@@H]1O,1.04 µM (active)
2,COC[C@@H](NC(C)=O)C(=O)NCc1ccccc1,inactive
3,C[C@@H]1O[C@@H](O[C@H]2C[C@@H](O)[C@]3(CO)[C@H]4[C@H](O)C[C@]5(C)[C@@H](C6=CC(=O)OC6)CC[C@]5(O)[C@@H]4CC[C@]3(O)C2)[C@H](O)[C@H](O)[C@H]1O,369 nM (active) and 657 nM (active)
4,O=c1[nH]c2ccccc2n1CCCN1CCC(n2c(=O)[nH]c3cc(Cl)ccc32)CC1,10.4 µM (active)
